# In paper PMC7862700, “An all-to-all approach to the identification of sequence-specific readers for epigenetic DNA modifications on cytosine”:
# How the values were obtained:
# Experiment in all cases: DAPPL (digital affinity profiling via proximity ligation, sequencing); 10 mM Tris-HCl pH 7.5, 50 mM NaCl, 1 mM DTT, 4% glycerol, room temperature, 30 min; GST-TFs on glutathione beads, 16-mer random dsDNA library, 0.1% formaldehyde crosslink after washing; high values mean tight binding
# FLI1 = molecular target: T1, FLI1 (Homo sapiens, UniProt Q01543 1-452); settings: protein: recombinant; tags: N-terminal GST; dsDNA, one strand shown
# T1 sequence: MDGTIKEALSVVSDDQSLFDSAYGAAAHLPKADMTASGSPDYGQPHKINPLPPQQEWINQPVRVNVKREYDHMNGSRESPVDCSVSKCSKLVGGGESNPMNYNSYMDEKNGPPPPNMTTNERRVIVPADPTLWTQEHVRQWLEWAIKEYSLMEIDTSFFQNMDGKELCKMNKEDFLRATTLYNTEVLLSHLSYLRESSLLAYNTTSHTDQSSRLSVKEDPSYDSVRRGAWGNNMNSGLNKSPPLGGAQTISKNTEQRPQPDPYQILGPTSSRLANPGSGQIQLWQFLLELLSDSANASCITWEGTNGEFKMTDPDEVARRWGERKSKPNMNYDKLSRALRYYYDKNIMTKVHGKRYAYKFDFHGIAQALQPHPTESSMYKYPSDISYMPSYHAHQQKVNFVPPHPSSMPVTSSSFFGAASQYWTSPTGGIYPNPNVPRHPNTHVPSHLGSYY
# How it was run: (§1)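 Human transcription factors fused to GST were expressed in yeast, captured on glutathione beads, given DNA barcodes and pooled with a GST-only negative control. Pools were incubated with 200 nmole of a 16-mer random double-stranded DNA library in Tris/NaCl/DTT/glycerol buffer at room temperature for 30 min. They were then washed, crosslinked with 0.1% formaldehyde, proximity-ligated (BsaI/T4 ligase, 1 h, 37 °C), PCR-amplified and sequenced on an Illumina NextSeq500. Binding signal is each 6-mer's read frequency for a factor divided by its frequency for the GST control.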
# ELK1 = molecular target: T2, ELK1 (Homo sapiens, UniProt P19419 1-428); settings: protein: recombinant; tags: N-terminal GST; dsDNA, one strand shown
# T2 sequence: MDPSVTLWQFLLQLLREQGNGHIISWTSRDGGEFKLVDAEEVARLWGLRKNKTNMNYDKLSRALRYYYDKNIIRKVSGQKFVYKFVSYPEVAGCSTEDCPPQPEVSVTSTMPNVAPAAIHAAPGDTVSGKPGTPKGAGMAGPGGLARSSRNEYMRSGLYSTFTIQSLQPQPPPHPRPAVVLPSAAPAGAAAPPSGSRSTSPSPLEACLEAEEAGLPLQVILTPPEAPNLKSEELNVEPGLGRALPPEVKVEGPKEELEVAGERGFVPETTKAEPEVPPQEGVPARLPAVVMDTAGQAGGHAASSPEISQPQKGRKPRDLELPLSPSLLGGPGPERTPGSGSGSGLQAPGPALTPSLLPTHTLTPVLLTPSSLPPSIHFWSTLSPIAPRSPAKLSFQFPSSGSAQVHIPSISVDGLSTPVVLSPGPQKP
# How it was run: as §1
# GABPA = molecular target: T3, GABPA (Homo sapiens, UniProt Q06546 1-454); settings: protein: recombinant; tags: N-terminal GST; dsDNA, one strand shown
# T3 sequence: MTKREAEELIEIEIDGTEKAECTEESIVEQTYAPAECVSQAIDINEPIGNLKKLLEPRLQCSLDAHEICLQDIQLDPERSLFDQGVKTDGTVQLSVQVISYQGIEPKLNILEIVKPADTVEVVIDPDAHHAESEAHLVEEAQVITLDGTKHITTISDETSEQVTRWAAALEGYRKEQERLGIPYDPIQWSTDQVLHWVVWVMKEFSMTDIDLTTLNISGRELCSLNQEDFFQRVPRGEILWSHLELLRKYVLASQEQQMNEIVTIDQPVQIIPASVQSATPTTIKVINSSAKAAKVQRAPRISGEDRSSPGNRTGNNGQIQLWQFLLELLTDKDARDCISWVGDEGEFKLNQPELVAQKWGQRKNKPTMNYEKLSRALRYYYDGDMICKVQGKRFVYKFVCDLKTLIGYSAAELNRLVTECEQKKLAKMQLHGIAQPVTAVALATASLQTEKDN
# How it was run: as §1
# ERG = molecular target: T4, ERG (Homo sapiens, UniProt P11308 1-479); settings: protein: recombinant; tags: N-terminal GST; dsDNA, one strand shown
# T4 sequence: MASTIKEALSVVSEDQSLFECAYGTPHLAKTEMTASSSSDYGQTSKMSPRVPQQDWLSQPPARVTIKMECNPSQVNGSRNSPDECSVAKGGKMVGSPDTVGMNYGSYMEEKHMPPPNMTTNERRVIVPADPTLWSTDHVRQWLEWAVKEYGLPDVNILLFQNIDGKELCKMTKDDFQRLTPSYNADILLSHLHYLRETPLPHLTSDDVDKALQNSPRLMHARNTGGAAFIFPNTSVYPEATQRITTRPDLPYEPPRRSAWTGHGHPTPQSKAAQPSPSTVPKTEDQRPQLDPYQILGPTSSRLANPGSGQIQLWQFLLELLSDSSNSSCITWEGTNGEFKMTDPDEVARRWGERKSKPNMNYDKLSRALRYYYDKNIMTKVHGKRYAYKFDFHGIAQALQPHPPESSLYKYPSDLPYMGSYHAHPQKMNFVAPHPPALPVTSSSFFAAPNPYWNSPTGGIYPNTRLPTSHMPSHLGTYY
# How it was run: as §1
# ELF1 = ELF1 (Homo sapiens, UniProt P32519 1-619); settings: protein: recombinant; tags: N-terminal GST; dsDNA, one strand shown
# Chain of ELF1 (P32519 whole entry): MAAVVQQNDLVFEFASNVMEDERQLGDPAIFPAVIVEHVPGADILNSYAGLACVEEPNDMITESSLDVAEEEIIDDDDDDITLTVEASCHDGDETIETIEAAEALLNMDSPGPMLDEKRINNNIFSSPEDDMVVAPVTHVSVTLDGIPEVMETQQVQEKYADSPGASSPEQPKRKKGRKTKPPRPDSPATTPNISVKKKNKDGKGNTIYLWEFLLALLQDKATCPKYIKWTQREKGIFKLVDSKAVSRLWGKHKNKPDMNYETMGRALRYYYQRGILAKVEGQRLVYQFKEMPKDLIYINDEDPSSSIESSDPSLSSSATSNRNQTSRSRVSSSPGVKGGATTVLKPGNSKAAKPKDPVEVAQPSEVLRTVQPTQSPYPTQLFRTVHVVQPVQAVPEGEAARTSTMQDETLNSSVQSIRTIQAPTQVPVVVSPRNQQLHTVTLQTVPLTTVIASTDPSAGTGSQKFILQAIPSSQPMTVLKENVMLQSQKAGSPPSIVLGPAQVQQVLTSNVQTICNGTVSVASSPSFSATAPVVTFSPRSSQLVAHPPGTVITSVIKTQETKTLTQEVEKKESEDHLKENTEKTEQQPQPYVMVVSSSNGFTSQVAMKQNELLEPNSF
# How it was run: as §1
# EHF = molecular target: T5, EHF (Homo sapiens, UniProt Q9NZC4 1-300); settings: protein: recombinant; tags: N-terminal GST; dsDNA, one strand shown
# T5 sequence: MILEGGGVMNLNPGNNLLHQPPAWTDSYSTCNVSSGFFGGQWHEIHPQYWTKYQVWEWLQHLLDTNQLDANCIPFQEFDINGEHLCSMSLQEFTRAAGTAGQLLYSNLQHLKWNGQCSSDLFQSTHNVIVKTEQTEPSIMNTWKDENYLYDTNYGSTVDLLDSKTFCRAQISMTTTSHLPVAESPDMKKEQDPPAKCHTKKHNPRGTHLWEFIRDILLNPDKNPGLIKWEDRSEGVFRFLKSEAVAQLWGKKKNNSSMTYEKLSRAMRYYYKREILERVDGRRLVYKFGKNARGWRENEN
# How it was run: as §1
# SPI1 = SPI1 (Homo sapiens, UniProt P17947 1-270); settings: protein: recombinant; tags: N-terminal GST; dsDNA, one strand shown
# How it was run: as §1
# SPIB = SPIB (Homo sapiens, UniProt Q01892 1-262); settings: protein: recombinant; tags: N-terminal GST; dsDNA, one strand shown
# Chain of SPIB (Q01892 whole entry): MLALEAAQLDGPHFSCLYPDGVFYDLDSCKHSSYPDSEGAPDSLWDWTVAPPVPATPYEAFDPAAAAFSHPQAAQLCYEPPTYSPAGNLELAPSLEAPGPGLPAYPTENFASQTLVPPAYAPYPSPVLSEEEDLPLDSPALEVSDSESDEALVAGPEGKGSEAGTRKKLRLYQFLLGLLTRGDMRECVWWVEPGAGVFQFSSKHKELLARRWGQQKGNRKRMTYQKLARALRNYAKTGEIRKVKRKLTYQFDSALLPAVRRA
# How it was run: as §1
# ELK3 = molecular target: T6, ELK3 (Homo sapiens, UniProt P41970 1-407); settings: protein: recombinant; tags: N-terminal GST; dsDNA, one strand shown
# T6 sequence: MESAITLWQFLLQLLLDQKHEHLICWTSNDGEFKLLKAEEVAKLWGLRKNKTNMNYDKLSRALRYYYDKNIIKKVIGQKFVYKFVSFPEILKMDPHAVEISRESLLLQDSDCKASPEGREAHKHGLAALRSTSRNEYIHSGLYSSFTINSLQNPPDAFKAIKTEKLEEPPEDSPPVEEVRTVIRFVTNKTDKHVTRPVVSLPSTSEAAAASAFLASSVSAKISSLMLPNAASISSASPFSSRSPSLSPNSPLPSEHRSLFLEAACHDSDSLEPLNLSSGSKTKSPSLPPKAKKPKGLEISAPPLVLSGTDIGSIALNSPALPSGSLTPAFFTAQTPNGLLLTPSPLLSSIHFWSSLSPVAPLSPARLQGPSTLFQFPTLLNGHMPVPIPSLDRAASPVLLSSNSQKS
# How it was run: as §1
# FEV = molecular target: T7, FEV (Homo sapiens, UniProt Q99581 1-238); settings: protein: recombinant; tags: N-terminal GST; dsDNA, one strand shown
# T7 sequence: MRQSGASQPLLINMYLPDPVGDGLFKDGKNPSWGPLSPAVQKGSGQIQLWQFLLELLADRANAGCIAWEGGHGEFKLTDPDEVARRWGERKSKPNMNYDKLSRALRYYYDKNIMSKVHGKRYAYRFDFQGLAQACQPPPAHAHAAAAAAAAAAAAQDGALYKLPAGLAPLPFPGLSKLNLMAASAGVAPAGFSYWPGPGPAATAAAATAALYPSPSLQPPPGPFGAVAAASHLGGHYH
# How it was run: as §1
# ETV5 = ETV5 (Homo sapiens, UniProt P41161 1-510); settings: protein: recombinant; tags: N-terminal GST; dsDNA, one strand shown
# Chain of ETV5 (P41161 whole entry): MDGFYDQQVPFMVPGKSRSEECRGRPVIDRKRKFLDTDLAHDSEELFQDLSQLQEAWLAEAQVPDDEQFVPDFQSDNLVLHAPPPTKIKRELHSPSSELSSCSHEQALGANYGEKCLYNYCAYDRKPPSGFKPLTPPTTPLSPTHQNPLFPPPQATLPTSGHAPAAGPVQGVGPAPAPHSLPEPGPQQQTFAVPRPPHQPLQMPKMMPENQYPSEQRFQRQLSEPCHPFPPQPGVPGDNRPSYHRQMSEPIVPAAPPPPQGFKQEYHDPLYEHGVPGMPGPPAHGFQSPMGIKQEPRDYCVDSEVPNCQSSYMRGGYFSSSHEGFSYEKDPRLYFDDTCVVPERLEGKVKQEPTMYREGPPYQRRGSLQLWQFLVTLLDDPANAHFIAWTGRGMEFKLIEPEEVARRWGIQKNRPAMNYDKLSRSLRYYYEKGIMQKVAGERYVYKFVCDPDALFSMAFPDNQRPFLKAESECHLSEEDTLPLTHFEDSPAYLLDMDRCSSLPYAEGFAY
# How it was run: as §1
# HSF1 = HSF1 (Homo sapiens, UniProt Q00613 1-529); settings: protein: recombinant; tags: N-terminal GST; chain copies: 3; dsDNA, one strand shown
# Chain of HSF1 (Q00613 whole entry): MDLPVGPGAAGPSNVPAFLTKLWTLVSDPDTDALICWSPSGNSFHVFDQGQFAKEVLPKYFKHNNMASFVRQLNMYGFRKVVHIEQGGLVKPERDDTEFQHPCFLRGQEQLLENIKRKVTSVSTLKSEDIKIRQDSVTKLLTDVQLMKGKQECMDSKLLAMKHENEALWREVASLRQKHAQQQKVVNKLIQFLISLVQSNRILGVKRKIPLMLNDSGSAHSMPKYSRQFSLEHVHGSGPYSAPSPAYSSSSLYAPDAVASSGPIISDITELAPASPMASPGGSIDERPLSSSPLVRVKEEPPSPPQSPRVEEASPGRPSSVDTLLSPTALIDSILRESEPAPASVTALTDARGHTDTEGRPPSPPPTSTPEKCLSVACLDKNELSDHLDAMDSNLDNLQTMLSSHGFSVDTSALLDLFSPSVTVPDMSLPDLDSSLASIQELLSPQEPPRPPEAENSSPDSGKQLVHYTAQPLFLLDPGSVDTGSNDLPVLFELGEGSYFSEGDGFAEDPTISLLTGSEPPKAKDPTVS
# How it was run: as §1
# SPIC = molecular target: T8, SPIC (Homo sapiens, UniProt Q8N5J4 1-248); settings: protein: recombinant; tags: N-terminal GST; dsDNA, one strand shown
# T8 sequence: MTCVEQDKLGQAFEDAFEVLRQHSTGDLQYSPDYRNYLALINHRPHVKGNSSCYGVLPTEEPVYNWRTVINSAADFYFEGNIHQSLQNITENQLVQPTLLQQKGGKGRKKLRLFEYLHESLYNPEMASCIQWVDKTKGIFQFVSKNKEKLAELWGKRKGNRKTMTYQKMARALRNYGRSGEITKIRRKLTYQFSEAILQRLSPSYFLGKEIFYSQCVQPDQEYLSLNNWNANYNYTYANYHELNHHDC
# How it was run: as §1
# ELF4 = ELF4 (Homo sapiens, UniProt Q99607 1-663); settings: protein: recombinant; tags: N-terminal GST; dsDNA, one strand shown
# Chain of ELF4 (Q99607 whole entry): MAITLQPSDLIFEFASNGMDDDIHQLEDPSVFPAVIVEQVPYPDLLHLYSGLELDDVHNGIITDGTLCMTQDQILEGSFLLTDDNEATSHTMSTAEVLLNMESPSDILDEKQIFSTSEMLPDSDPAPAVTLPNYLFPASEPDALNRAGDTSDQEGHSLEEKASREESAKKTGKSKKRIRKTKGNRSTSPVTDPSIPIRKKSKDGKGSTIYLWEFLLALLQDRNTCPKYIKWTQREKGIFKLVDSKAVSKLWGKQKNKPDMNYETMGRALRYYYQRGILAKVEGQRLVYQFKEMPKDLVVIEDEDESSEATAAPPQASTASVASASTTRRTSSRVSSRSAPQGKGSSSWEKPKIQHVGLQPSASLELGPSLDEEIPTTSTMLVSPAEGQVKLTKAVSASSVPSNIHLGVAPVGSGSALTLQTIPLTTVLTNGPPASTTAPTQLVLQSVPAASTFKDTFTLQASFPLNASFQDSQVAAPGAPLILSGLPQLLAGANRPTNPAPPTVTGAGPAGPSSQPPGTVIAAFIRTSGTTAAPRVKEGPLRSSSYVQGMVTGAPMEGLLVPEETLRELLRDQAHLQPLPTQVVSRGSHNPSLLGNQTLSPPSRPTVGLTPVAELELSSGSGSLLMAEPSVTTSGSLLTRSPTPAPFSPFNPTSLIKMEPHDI
# How it was run: as §1
# ELK4 = molecular target: T9, ELK4 (Homo sapiens, UniProt P28324-2 1-405); settings: protein: recombinant; tags: N-terminal GST; dsDNA, one strand shown
# T9 sequence: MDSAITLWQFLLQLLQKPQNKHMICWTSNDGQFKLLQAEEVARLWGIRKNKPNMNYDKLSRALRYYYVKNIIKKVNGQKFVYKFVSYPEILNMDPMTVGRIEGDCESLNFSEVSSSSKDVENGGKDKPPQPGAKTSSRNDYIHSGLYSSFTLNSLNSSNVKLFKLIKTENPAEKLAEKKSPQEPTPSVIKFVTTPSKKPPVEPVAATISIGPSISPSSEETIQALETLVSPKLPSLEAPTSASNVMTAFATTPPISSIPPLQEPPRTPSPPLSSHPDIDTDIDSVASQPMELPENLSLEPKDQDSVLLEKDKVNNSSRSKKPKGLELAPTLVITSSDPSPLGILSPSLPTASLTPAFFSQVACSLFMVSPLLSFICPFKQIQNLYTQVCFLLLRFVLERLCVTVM
# How it was run: as §1
# ETV2 = molecular target: T10, ETV2 (Homo sapiens, UniProt O00321 1-342); settings: protein: recombinant; tags: N-terminal GST; dsDNA, one strand shown
# T10 sequence: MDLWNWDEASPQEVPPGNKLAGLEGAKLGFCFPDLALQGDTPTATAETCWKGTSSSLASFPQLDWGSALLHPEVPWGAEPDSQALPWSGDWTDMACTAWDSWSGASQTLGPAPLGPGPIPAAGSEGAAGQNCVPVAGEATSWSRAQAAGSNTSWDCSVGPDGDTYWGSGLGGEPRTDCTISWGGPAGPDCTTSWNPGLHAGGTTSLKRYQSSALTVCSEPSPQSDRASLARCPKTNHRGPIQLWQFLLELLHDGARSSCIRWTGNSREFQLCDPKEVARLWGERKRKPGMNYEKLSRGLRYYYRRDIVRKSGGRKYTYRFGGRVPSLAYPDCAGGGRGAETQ
# How it was run: as §1
# ELF3 = molecular target: T11, ELF3 (Homo sapiens, UniProt P78545 1-371); settings: protein: recombinant; tags: N-terminal GST; dsDNA, one strand shown
# T11 sequence: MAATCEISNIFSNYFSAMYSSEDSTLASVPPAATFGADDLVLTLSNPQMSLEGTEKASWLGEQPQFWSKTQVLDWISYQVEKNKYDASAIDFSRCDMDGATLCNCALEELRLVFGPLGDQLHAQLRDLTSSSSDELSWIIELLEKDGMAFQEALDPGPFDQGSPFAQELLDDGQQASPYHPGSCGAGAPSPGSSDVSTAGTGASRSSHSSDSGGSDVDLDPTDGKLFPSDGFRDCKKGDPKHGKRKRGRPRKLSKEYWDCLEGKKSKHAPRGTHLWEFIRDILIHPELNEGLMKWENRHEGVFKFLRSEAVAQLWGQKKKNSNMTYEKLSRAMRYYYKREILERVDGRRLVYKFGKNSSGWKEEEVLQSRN
# How it was run: as §1
# CRX = CRX (Homo sapiens, UniProt O43186 1-299); settings: protein: recombinant; tags: N-terminal GST; dsDNA, one strand shown
# Chain of CRX (O43186 whole entry): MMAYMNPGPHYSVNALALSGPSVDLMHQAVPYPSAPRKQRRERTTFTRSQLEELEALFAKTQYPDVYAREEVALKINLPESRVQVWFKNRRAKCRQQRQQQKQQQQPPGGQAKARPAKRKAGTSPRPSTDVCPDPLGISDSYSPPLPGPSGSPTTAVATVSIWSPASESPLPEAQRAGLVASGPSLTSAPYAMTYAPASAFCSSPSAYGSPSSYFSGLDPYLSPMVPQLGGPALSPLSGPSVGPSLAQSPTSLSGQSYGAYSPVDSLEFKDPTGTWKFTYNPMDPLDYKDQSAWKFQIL
# How it was run: as §1
# ETV1 = ETV1 (Homo sapiens, UniProt P50549 1-477); settings: protein: recombinant; tags: N-terminal GST; dsDNA, one strand shown
# Chain of ETV1 (P50549 whole entry): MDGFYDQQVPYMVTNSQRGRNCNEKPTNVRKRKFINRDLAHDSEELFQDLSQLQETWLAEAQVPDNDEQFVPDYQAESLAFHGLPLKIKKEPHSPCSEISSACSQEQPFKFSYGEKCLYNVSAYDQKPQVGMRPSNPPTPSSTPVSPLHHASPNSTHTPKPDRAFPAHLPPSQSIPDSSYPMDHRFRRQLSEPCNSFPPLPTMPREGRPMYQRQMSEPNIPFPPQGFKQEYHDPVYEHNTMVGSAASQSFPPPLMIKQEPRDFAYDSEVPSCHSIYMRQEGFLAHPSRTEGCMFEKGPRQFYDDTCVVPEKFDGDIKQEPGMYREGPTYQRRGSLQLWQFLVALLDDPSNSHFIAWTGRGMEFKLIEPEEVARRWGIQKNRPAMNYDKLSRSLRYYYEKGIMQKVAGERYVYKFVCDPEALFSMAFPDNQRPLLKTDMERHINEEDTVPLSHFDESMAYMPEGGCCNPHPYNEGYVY
# How it was run: as §1
sequence,measurement,setting,value
CTTCGG,binding signal,FLI1,"1.48 fold enrichment (6-mer frequency, TF over GST control)"
same,binding signal,ELK1,"1.46 fold enrichment (6-mer frequency, TF over GST control)"
same,binding signal,GABPA,"1.58 fold enrichment (6-mer frequency, TF over GST control)"
same,binding signal,ERG,"1.35 fold enrichment (6-mer frequency, TF over GST control)"
same,binding signal,ELF1,"1.39 fold enrichment (6-mer frequency, TF over GST control)"
same,binding signal,EHF,"1.24 fold enrichment (6-mer frequency, TF over GST control)"
same,binding signal,SPI1,"1.37 fold enrichment (6-mer frequency, TF over GST control)"
same,binding signal,SPIB,"1.46 fold enrichment (6-mer frequency, TF over GST control)"
same,binding signal,ELK3,"1.38 fold enrichment (6-mer frequency, TF over GST control)"
same,binding signal,FEV,"1.51 fold enrichment (6-mer frequency, TF over GST control)"
same,binding signal,ETV5,"1.54 fold enrichment (6-mer frequency, TF over GST control)"
same,binding signal,HSF1,"1.77 fold enrichment (6-mer frequency, TF over GST control)"
same,binding signal,SPIC,"1.48 fold enrichment (6-mer frequency, TF over GST control)"
same,binding signal,ELF4,"1.5 fold enrichment (6-mer frequency, TF over GST control)"
same,binding signal,ELK4,"1.52 fold enrichment (6-mer frequency, TF over GST control)"
same,binding signal,ETV2,"1.52 fold enrichment (6-mer frequency, TF over GST control)"
same,binding signal,ELF3,"1.39 fold enrichment (6-mer frequency, TF over GST control)"
same,binding signal,CRX,"1.52 fold enrichment (6-mer frequency, TF over GST control)"
same,binding signal,ETV1,"1.72 fold enrichment (6-mer frequency, TF over GST control)"
